Source: article PMC13494018
Values without a mark were called inactive. How the calls were made is not given here.

Target: VTCN1, Q7Z7D3
Sequence (Q7Z7D3 whole entry): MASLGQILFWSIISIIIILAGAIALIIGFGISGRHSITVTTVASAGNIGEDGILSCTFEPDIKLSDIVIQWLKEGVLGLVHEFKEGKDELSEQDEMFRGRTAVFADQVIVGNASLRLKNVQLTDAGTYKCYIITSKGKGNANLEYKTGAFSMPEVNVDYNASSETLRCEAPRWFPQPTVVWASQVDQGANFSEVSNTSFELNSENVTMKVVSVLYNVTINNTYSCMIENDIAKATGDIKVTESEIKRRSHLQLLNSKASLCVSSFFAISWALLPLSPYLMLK

| Binder | binding in a display sort |
| --- | --- |
| design_599_7ce25d4d-e004-4b84-a16f-baf856d943ab_1610_dldesign_0_cycle1_af2pred (protein) DLKEKAKKGIELAKELIEKAKELKKKGDIIGAIAYAERAIHAAEAALKIAKKADPELAKEAKKVLEEAKKELEKIEKE | not found |
| design_599_7ce25d4d-e004-4b84-a16f-baf856d943ab_173_dldesign_0_cycle1_af2pred (protein) SEAEKVIEEARKKAEEAREFIKKIREEGGNPEAAELALQALSHFKAAEALAKSGENLESAKKHLEEGKKLLEEAKELYE | not found |
| design_599_7ce25d4d-e004-4b84-a16f-baf856d943ab_506_dldesign_0_cycle1_af2pred (protein) MEEEKKAIEEAKERAKEIAEKAVKEAKKAKTPKEISEAIREMVRKLRELVKEVREKYSEETAEKVKEIAAKERLKAVDEIAAAK | not found |
| design_599_7ce25d4d-e004-4b84-a16f-baf856d943ab_378_dldesign_0_cycle1_af2pred (protein) AAAAILAATDAEVAAILAKGAEEIAKAAKEEGPEAAKKVATEVLEKANDVIAEGGVKAGLSAKEISARINAAQKEVRAIAEKAIEAAA | not found |
| design_599_7ce25d4d-e004-4b84-a16f-baf856d943ab_1147_dldesign_0_cycle1_af2pred (protein) DAEKLMKKAKEYAELAKQAKEKGTPSSAQVAEFHAEIAEELAKKAEELDPKYKKEAEEIKKIAKEAKAVGEKADEEILKKIK | not found |
| design_599_7ce25d4d-e004-4b84-a16f-baf856d943ab_1658_dldesign_0_cycle1_af2pred (protein) EEIQKKNNFLAYAEAAIHAAEAIAKNSDEKTGKALKEEAKKVKEHEDDKEEAIKHLEKAAKIAAGHPGAPILQKRVAKAKAAA | not found |
| design_599_7ce25d4d-e004-4b84-a16f-baf856d943ab_519_dldesign_0_cycle1_af2pred (protein) MEAALEALKKAAAEAANLVYDAADIGAEEAEKAAKEAIKKIKDTATPELAPLAKEYAEKLGKTAERLIENNKYGEELKK | not found |
| design_599_7ce25d4d-e004-4b84-a16f-baf856d943ab_360_dldesign_0_cycle1_af2pred (protein) TAAITEARDAAVEARGDVELAKAKNAKAEEYEKAAKKAEEAKKKLKEVLETVELSEEERETAERMIEAMERAAEEARKLAKEKK | not found |
| design_599_7ce25d4d-e004-4b84-a16f-baf856d943ab_1182_dldesign_0_cycle1_af2pred (protein) AAVEAALAAAEAEFDRAAAFARGAAAAAVKNPKTKAFGEEALKKLDALKAEVAAAKADPEAALKAAKAAAAEAEAIMDEALEANAKA | not found |
| design_599_7ce25d4d-e004-4b84-a16f-baf856d943ab_451_dldesign_0_cycle1_af2pred (protein) EKITAVNEAEAYLEALKHAAEVLTKIDPSLKPEAEKAIKEGEKLVKEAKEGNAETAKKAAEEIRKLLKEVIELGKKAKA | not found |
| design_599_7ce25d4d-e004-4b84-a16f-baf856d943ab_1128_dldesign_0_cycle1_af2pred (protein) MLSKEASEVIKKAVKAAKKVAEAGKKLGIGEKAKKEAAKKVEEVADAVVESLEKGKEAAEKFAKEAEVLAKLAKA | not found |
| design_599_7ce25d4d-e004-4b84-a16f-baf856d943ab_928_dldesign_0_cycle1_af2pred (protein) AAAKEEAEKRAKKALEEGEKAAKEIEKSNAEEARKIAKEFREKAKELVADPEASPEEKKALAEGAQKAYEAAAEKEAKE | not found |
| design_599_7ce25d4d-e004-4b84-a16f-baf856d943ab_929_dldesign_0_cycle1_af2pred (protein) GLDAVTDALAEAFYASREIEKIDPELGKELLEYAKELAKKAIAGTPEAAKKLAEEIKKKTEEKLKEAEEKAKKE | not found |
| design_599_7ce25d4d-e004-4b84-a16f-baf856d943ab_1040_dldesign_0_cycle1_af2pred (protein) EKLKERYKAAAKNLEKAAESKDKNEAKALIGRAEALALNASADPAAPEIAKLADEALEAVYKDLEKGKELAKKAAEKAKEAAA | not found |
| design_599_7ce25d4d-e004-4b84-a16f-baf856d943ab_718_dldesign_0_cycle1_af2pred (protein) SELTEKVNKEADELRKRAREIGETARRLAEEAAKHDPAAAEEIRRLASLSIQKLFEGDEEEAERYWEEAVALAKAAVA | not found |
| design_599_7ce25d4d-e004-4b84-a16f-baf856d943ab_1590_dldesign_0_cycle1_af2pred (protein) MEEAVKKVKELGKEALKRIEEAGKGTPEELEKKSAEVAKEFDAKVEELASKSSPEAAKAILEEAAKARKEMQETYKKALEQAKKNA | not found |
| design_599_7ce25d4d-e004-4b84-a16f-baf856d943ab_1166_dldesign_0_cycle1_af2pred (protein) AEELYEKAKKLLTEAIFGLADGTINEEEALKAIEEGRKAAEELKKLGDEEKAEELERGVRALEDMIEDIRKAE | not found |
| design_599_7ce25d4d-e004-4b84-a16f-baf856d943ab_358_dldesign_0_cycle1_af2pred (protein) HMKYIELLDRINKVSKELQEAYKEASKDPENKPKVEELAKEASELRDKGYDEPEKAEEYLKKMEELAKEMKKLAKE | not found |
| design_599_7ce25d4d-e004-4b84-a16f-baf856d943ab_1383_dldesign_0_cycle1_af2pred (protein) SEEEKKKKYEEAKKKMEKAGEEALKNVEDGAVVMDALATMREAVHEAEKLSPEYGKEARKLLEKYREEIKKKREEVEKKKAEEEKK | not found |

| Binder | binding in a display sort |
| --- | --- |
| design_599_7ce25d4d-e004-4b84-a16f-baf856d943ab_290_dldesign_0_cycle1_af2pred (protein) SEARRERLRAEAEEAIEKLKEAAKQAFEAGNGEAALVAVRAAARARRLLADPATVEEGLRVAKEGLEKAEKLLKE | not found |
| design_599_7ce25d4d-e004-4b84-a16f-baf856d943ab_1596_dldesign_0_cycle1_af2pred (protein) DEEIKKKAEELKKKAEELEKEAETANAEELKKLAEEAIKLASKAAQLAEYAPKELAPYAEEVENYVSDIAVKAIQKRREVEEKEKKE | not found |
| design_599_7ce25d4d-e004-4b84-a16f-baf856d943ab_441_dldesign_0_cycle1_af2pred (protein) GKKEEAEKKMKKAYEKMKKLAEEAGKAKDPKEAYEYLLKIEEVGAEAINYAAKIGDKETAREAAKKYRELFREAVKKAQAAGKA | not found |
| design_599_7ce25d4d-e004-4b84-a16f-baf856d943ab_1672_dldesign_0_cycle1_af2pred (protein) TPSPELAAKITAATDEILELADKNIEEGGENLDEVEKTATEKGKELGMTKLANALIKSAKIGVELQKKTK | not found |
| design_599_7ce25d4d-e004-4b84-a16f-baf856d943ab_347_dldesign_0_cycle1_af2pred (protein) AEAEKAKATADAKKEAKAFAEEAKKKAEEASKGTPEDVKKERDKVAAEFDKKIAEAAGNPEAAAAYAEARHEAKAEYDLAYVKAK | not found |
| design_599_7ce25d4d-e004-4b84-a16f-baf856d943ab_1149_dldesign_0_cycle1_af2pred (protein) DVLEKMKELVKEIIEAASKLSPDIAKIFEAAGKVALKKYEEDPEAGIKGAQKLAAVGARVALPDKEAAERLKELAKEVA | not found |
| design_599_7ce25d4d-e004-4b84-a16f-baf856d943ab_219_dldesign_0_cycle1_af2pred (protein) MDPAELAAAKQAEAEAIIAETKAKAEKYIEEAKKSKKYVEALQYVGRAEVLLDSTVSYLTKNVGPEAGEKAQEIADKTVKEGFEIVKK | not found |
| design_599_7ce25d4d-e004-4b84-a16f-baf856d943ab_1137_dldesign_0_cycle1_af2pred (protein) GAAAAAAAQEARQAIAEAEFAAAKGDPAAEAALEKAAAAAEKAAAADPEVGAKVKALVDKARAKVAAAKAA | not found |
| design_599_7ce25d4d-e004-4b84-a16f-baf856d943ab_748_dldesign_0_cycle1_af2pred (protein) SKEEIKKQSELMKKATRYVKEAGKAAKVLGEEGKKKVEEMVKLRDQAADSDVETAKKLTEEIEKEAEEVIKKAEEKEK | not found |
| design_599_7ce25d4d-e004-4b84-a16f-baf856d943ab_1476_dldesign_0_cycle1_af2pred (protein) GEELEKLKKRAEKLLEEGKKKAKEDPEEGRKVAKEIRAEGKAHPEGKEAFAKAAAEVYQYIAEEEQKERLKKN | not found |
| design_599_7ce25d4d-e004-4b84-a16f-baf856d943ab_1749_dldesign_0_cycle1_af2pred (protein) MEKEEELKYGEELLKKAREEAKKKIEKAAKEGKIAEGAQEAIQVINEYSFEAAKKAKKEEVKKKIWEKGKEIKKEVVERAKELVKEQE | not found |
| design_599_7ce25d4d-e004-4b84-a16f-baf856d943ab_845_dldesign_0_cycle1_af2pred (protein) NELEKAAKAAEAVAKALRAAAEAGPTPESLAAVEALAKEAAKVDEAAADIARAAVAAARADPARAAEALRRGARIAKRLAEDYKKAI | not found |
| design_599_7ce25d4d-e004-4b84-a16f-baf856d943ab_284_dldesign_0_cycle1_af2pred (protein) AEVEAFKAAAEKYYKKAKEYFEKAKKTGSKSLYLKGASYAELALHNLENAAKAAAAKDPAEGAKLQKELKETKEELDKLYEEARKAAV | binds (active) |
| design_599_7ce25d4d-e004-4b84-a16f-baf856d943ab_1357_dldesign_0_cycle1_af2pred (protein) EEEERRREERAREAREAAEEAKALAEKVKANPKATQEEIDKLNQLALQAEVAEEAIREGYAVEAAERRAREALEEAKKIAEEAEKKAA | not found |
| design_599_7ce25d4d-e004-4b84-a16f-baf856d943ab_1164_dldesign_0_cycle1_af2pred (protein) GKEEAYKKAKEAAEKALEKAEKALKLAKEGKIEEAAKELAEAQELRAEAEFYANKSDKEKKEELLKLIEEAKKKIKEARKVAKEKA | not found |
| design_599_7ce25d4d-e004-4b84-a16f-baf856d943ab_160_dldesign_0_cycle1_af2pred (protein) AVKEQTEKTVAATRAAAEAVPEYGEELEKGARVIERLVKDGFLEGAIDVANAIAKFSREVAAEVSEEQAAILKEAADLAEELAKLAK | not found |
| design_599_7ce25d4d-e004-4b84-a16f-baf856d943ab_1731_dldesign_0_cycle1_af2pred (protein) AAADAKKIQALREKVAEAAALAKDPKTAAEAAKIAKATAKEAKEAAKAATDPAAKKAFAKVAEKAKAVAEEAEKIAKA | not found |
| design_599_7ce25d4d-e004-4b84-a16f-baf856d943ab_1788_dldesign_0_cycle1_af2pred (protein) MEEERREEGRRLAEELVEKAKKAKELAKSGEKIEEAKKLLKEAREEAKKAAKAGLLTPEELKEVADAIHEAYEAIAEGEAKK | not found |
| design_599_7ce25d4d-e004-4b84-a16f-baf856d943ab_1363_dldesign_0_cycle1_af2pred (protein) GEAEKAARYLKLAEELAAEVKKNYDNAEKLKEIAREAREAAKEAPESVKPVLAKVAQDAYEARAEAERNASLN | not found |
